# Source: PubChem BioAssay (NCI)
# About 83,000 compounds went through this panel and 20% of them were active in at least one assay; those are over-represented in the sample as a whole.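 Compound tested at a single concentration for 48 hours in 96-well plates; a percent growth value below 10 was scored as active.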 A number with no mark means an inactive call. Calls of active or inactive are those of the source.
# System: MDA-MB-468 breast
# Experiment: NCI-60 one-dose screen, 48 h (100 = growth as untreated, 0 = no growth, -100 = all killed)
# Settings: 10 µM unless noted
row,Compound,growth
1,COC(=O)C1=Nc2ccc(F)cc2/C1=C\c1sc(Nc2ccc(O)cc2)nc1O,56.1%
2,COc1cccc(-c2nn(-c3ccccc3)cc2-c2ccnc(NCCNC(=O)c3ccccc3)c2)c1,47.7%
3,O=c1cc(Cl)nc2ccccn12,107%
4,COc1ccc2c(c1)C(=O)/C(=C/c1ccccn1)CC2,40.4%
5,Cc1cccc(Cc2cnc(NC(=O)CCCOc3ccc(Cl)cc3)s2)c1,3.77% (active)
6,COc1ccc(-c2nn(-c3ccc(NC(=O)c4cc(Cl)cc(Cl)c4)cc3)cc2-c2ccncc2)cc1Cl,70.1%
7,COc1c(C2CC(=O)Nc3c2cnn3Cc2ccco2)cc2c(c1OC)OCO2 (stereo not given),16.2%
8,O=[N+]([O-])c1cnc(N2CCN(CC3CC3)CC2)nc1N1CCN(CC2CC2)CC1,76.9%
9,COc1cc(C(=O)NNC(=O)c2ccccc2O)cc(OC)c1OC,103%
10,CC(C)(O)c1cncc(-c2ccc3ncnc(NCc4ccccc4)c3c2)c1,64.8%
11,COc1cccc(-n2cc(-c3nc(Nc4cc(C)[nH]n4)c4ccccc4n3)nn2)c1,48.1%
12,COC1(OC)C2(Cl)C(Cl)=C(Cl)C1(Cl)C1COCC12 (stereo not given),87%
13,O=C1C=CC(Nc2ccccc2[N+](=O)[O-])C1Nc1ccccc1[N+](=O)[O-] (stereo not given),-97.4% (active)
14,CC(=O)N1c2ccccc2NC2=C(C(=O)NC2(C)C)C1c1ccco1 (stereo not given),65.9%
15,O=C(N/N=C/c1cc(Cl)ccc1O)c1ccccc1Nc1ccnc(C(F)(F)F)c1,12.8%
16,N#Cc1c(-c2ccccc2)nc(SCC2CO2)nc1N1CCOCC1 (stereo not given),55.9%
17,Cc1ccc(C(=O)Nc2ccc(CNCCN3CCNCC3)c(C(F)(F)F)c2)cc1C#Cc1cnc2cccnn12,-83% (active)
18,NC1[C@H]2CN(c3cnc(C(=O)Nc4cc(F)cc5cccnc45)cn3)C[C@@H]12 (stereo not given in full),3.36% (active)
19,CC(C)(Sc1cc(C(C)(C)C)c(O)c(C(C)(C)C)c1)Sc1cc(C(C)(C)C)c(OC(=O)CCC(=O)O)c(C(C)(C)C)c1,47.4%
20,C[C@@]1(N2C(=O)OC[C@@H]2c2ccccc2)C(=O)N([C@H](CC(=O)N2CCC(N3CCCCC3)CC2)C(=O)NCc2cccc(C(F)(F)F)c2)[C@@H]1/C=C/c1ccccc1,23.7%

row,Compound,growth
1,COc1cc(N=Nc2ccc(O)c3ncccc23)c2ncccc2c1,-36.5% (active)
2,CCOC(=O)CC/C(C)=N\Nc1ccc([N+](=O)[O-])cc1,83.2%
3,CCNCCCn1c2c(c3ccc(Cl)cc3c1=O)C(=O)c1cc(OC)cnc1-2,5.92% (active)
4,O=C(Nc1ccc(Br)c(Cl)c1)c1cc(F)ccc1O,-24.5% (active)
5,CCCN1C=C/C(=C\C(=O)n2ccc3ccccc32)c2ccccc21,7.36% (active)
6,Cc1ccc(-n2cc(/C=C/C(=O)c3ccc(S(C)(=O)=O)cc3)c(-c3ccc(S(C)(=O)=O)cc3)n2)cc1,106%
7,COc1ccc(-c2cn3c(ccc4ccccc43)n2)cc1,108%
8,Cc1cc(C)cc(NC(=O)Cn2nncc2CN2C(=O)CSC2=O)c1,97%
9,COc1ccc(N)cc1C(=O)Nc1cccc(-c2cc(=O)c3c(OC)c(OC)c(OC)cc3o2)c1,55.9%
10,Cn1cc(-c2csc(-c3cn(C)c4ncccc34)n2)c2ccccc21,18%
11,c1cn2cc(-c3ccc4cn[nH]c4c3)nc(Nc3ccc(N4CCOCC4)cc3)c2n1,61.8%
12,N#CC1=C(N)Oc2c(ccc3cccnc23)C1c1ccccc1 (stereo not given),-7.81% (active)
13,Cc1nn(-c2ccccc2)c2c1N=c1s/c(=C\c3ccc(C(F)(F)F)cc3)c(=O)n1CN2,44.1%
14,O=c1oc2ccccc2cc1C1=NN=C(SCc2ccccc2)SC1,118%
15,COc1ccc(-c2cc(-c3ccccc3)nc(SCCCCCC(=O)NO)n2)cc1,64.8%
16,Cc1ccc(S(=O)(=O)N(CCC(=O)O)c2ccccc2)cc1,113%
17,COc1ccc([C@@H]2[C@@H](O)C(=O)N2c2cc(OC)c(OC)c(OC)c2)cc1Cl,22.8%
18,COc1ccc2c(c1)oc1c(C)c3c(c(C)c12)C(=O)N(N)C3=O,59.7%
19,COC(c1ccc2ccccc2c1)C(C)C(F)F (stereo not given),99.7%
20,O=C1NC(=S)NC(=O)C1=Cc1cn(Cc2ccccn2)c2ccccc12,-40.6% (active)
